Test results as given in PubChem BioAssay AID651800 (The Scripps Research Institute Molecular Screening Center, 2012).
In all, about 360,000 compounds went through this assay and about 1,300 (0.36%) were called active. The list comes from a sample in which actives are over-represented; it also holds similar structures and randomly drawn compounds. Unmarked numbers belong to inactive results. Rule as the data show it: active = inhibition above about 19%; inactive = the rest.

Each compound was assayed on T-cell receptor (TCR) (assay: small molecules blocking TCR binding to CD3 – biochemical, fluorescence, TAMRA-labeled TCR probe, primary screen (AID 651800;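 also: recombinant mutant TCR 2C K166C tagged with TAMRA read by polarization; 0% = receptor in buffer alone and 100% = receptor with positive control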)). Conditions: at 9.4 µM, active compounds read high.

Structure (SMILES)	inhibition
Cc1ccc(N(C)C(=O)Oc2cccc3ccc(C)nc23)cc1	1.25%
COc1ccc(NC(=O)c2cn(CCC#N)nc2-c2ccc([N+](=O)[O-])cc2)cc1	6.55%
CCCCCCN=C(CC)c1c(O)n(CCCC)c(=O)[nH]c1=O	0.66%
CC/C(=N\NC(=O)c1ccccc1O)c1c(O)n(Cc2ccccc2)c(=O)[nH]c1=O	28.9% (active)
CCCCn1c(O)c(C(CC)=NCc2ccco2)c(=O)[nH]c1=O	-3.64%
